Source: PubChem BioAssay
Hits are enriched below; roughly 9.4% of the tested compounds scored in any of these assays.
Pf growth 96h = Primary qHTS for delayed death inhibitors of the malarial parasite plastid, 96 hour incubation; actives 6.9% (n = 320,000); P. falciparum luciferase reporter growth, 96 h; Potency, µM (titrated, usually from 28.7 µM), for the others: top-dose activity change, negative = inhibition, usual class: inhibitors; further: on the % scale 0 is the no-effect control and ±100 the full control effect
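Delayed-death screen, second-generation endpoint: infected erythrocytes, 2% hematocrit, 0.05% parasitemia final; 96 hours at 37 C, 5% CO2; luciferase detection reagent; luminescence decrease equals reduced growth.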
SARS PLP yeast = qHTS of Yeast-based Assay for SARS-CoV PLP. S. cerevisiae expressing SARS-CoV PLpro, growth rescue. Potency, µM (titrated, usually from 32.9 µM), without a hit: at the top dose activity, positive = growth rescue, hits mostly activators. actives 0.19% (n = 330,000). AID 485353, 2010; calls by dose curve; further: 0% is about no effect; nearly all actives have a fitted effect of over 55% in size
Pf growth 48h = Primary qHTS for delayed death inhibitors of the malarial parasite plastid, 48 hour incubation. P. falciparum luciferase growth in erythrocytes, 48 h. Potency, µM (titrated, usually from 28.7 µM), for the others: top-dose activity change, negative = inhibition, usual class: inhibitors. actives 5.9% (n = 310,000). AID 504832, 2011; further: on the % scale 0 is the no-effect control and ±100 the full control effect
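Read-out is firefly luciferase luminescence from an integrated reporter in P. falciparum, so falling signal marks reduced parasite growth. Infected erythrocytes were at 2% hematocrit and 0.1% parasitemia (final) in Albumax-supplemented RPMI 1640.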
AMA1 RON2 block = qHTS for Inhibitors of AMA1-RON; Towards Development of Antimalarial Drug Lead: Primary Screen; Plasmodium falciparum AMA1 (3D7) - RON2 peptide interaction; AlphaScreen AMA1-biotinylated RON2 peptide binding; Potency, µM (series often up to 58.2 µM), inactives show top-dose activity change, negative = inhibition, hits mostly inhibitors; actives 0.2% (n = 360,000);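 further: 0% = vehicle wells and -100% = peptide control; nearly all actives have a fitted effect of over 45% in size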
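AMA1 (3D7) with his tag at 25 nM final met compounds first, then biotinylated RON2 peptide at 25 nM; detection used donor plus acceptor beads, 10 µg/mL apiece, read by AlphaScreen after 30 min at room temperature.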
Numbers without * were called inactive; ? = inconclusive; . = no result given; [ ] = dose if it differs, or a comment. Unless noted, the call rests on the fitted dose curve; in most records, active means well fitted curve in the direction sought with a large enough effect; inconclusive means small, poorly fitted or top-dose-only effect, or another doubt; inactive means no such curve, though single readings can be large; an effect the other way counts as inactive or inconclusive. Potency means the concentration at half of the fitted maximal effect.

SMILES | Pf growth 96h | SARS PLP yeast | Pf growth 48h | AMA1 RON2 block
CCC1=C(OC(=O)N(CC)CC)N2C(=O)OC(=NCCc3c[nH]c4ccccc34)[C@]2(Cc2ccccc2)[C@H]2C1=CC[C@H]1C(=O)N(CC)C(=O)[C@H]12 | 13.1µM* | 1.7% | 9.28µM* | -13.4%
Cc1ccc(OCCn2cc(/C=C(\C#N)C(=O)NCC3CCCO3)c3ccccc32)cc1 (configuration not stated) | 92.4% | 23.8% | 10.4µM* | -17.3%
Cc1ccc(CCN=c2c([N+](=O)[O-])nn(-c3ccccc3)n2O)cc1 | -0.4% | -4.6% | ? | -27.5%
CCC(Sc1nc2ccccc2c(=O)[nH]1)C(=O)O (configuration not stated) | . | -4.6% | -5.8% | -1.4%
COc1ccc(NC(=O)c2ccc(-n3cncn3)c([N+](=O)[O-])c2)cc1 | ? | 0.0% | ? | -9.6%
COc1cc(C(C)=O)ccc1OCC(=O)Nc1ccccc1N1CCCCC1 | ? | -22.5% | 13.1µM* | -20.2%
CC(C)Nc1nc(-c2ccncc2)nc(-c2ccc(Cl)cc2)c1C#N | ? | -2.1% | ? | 29.6%
CCOc1ccc(S(=O)(=O)N(CC(=O)Nc2cccnc2)c2ccc(F)cc2)cc1 | 5.86µM* | -7.0% | 19.2% | -4.4%
Cc1ccc(C(=O)CSc2nnc(CNc3nc(-c4ccccc4)cs3)n2C)cc1 | 13.1µM* | -1.9% | ? | 3.0%
Cc1ccccc1NC(=O)COC(=O)c1c(C)nn(-c2ccccc2)c1C | . | . | . | 0.6%
N=c1c2c(n(Cc3ccc(F)cc3)c3c1CCC3)CCCC2 | 14.9% | 5.5% | ? | -0.4%
CCOC(=O)/C(C#N)=C/c1cn(CCOc2ccccc2)c2ccccc12 | 9.28µM* | 22.7% | 13.9% | -2.7%
O=C(NC1CCS(=O)(=O)C1)Oc1ccccc1 (configuration not stated) | -4.2% | 7.7% | . | 1.5%
CC(C)N=C(NS(=O)(=O)c1cccs1)c1ccccc1 | 13.1µM* | 6.8% | -7.7% | -2.4%
OCCN1CCN(c2cc(C(F)(F)F)nc3ccccc23)CC1 | -2.6% | 1.2% | 11.7µM* | -9.6%
Cc1ccc(C(=O)CN2C(=O)NC3(CCCCCC3)C2=O)c(C)c1 | 113.7% | 2.9% | 112.9% | 19.8%
COc1ccc(OC)c(Nc2nc(-c3cccs3)cs2)c1 | . | -17.7% | 0.6% | -15.7%
CCOC(=O)[C@H]1[C@H]2COc3cc(OC)ccc3[C@@H]2N2C(=O)c3cc(OC)ccc3NC(=O)[C@@]12C | 6.57µM* | -1.2% | 1.31µM* | -1.1%
Cc1onc(-c2c(F)cccc2Cl)c1C(=O)NCc1ccco1 | 1.47µM* | -9.3% | -10.3% | 5.3%
COc1cc(/C=N/NC(=O)c2cc(C34CC5CC(CC(C5)C3)C4)[nH]n2)ccc1O | 11.7µM* | -3.4% | ? | 9.3%
Nn1c(Nc2ccccc2)nc2ccccc21 | 52.7% | -3.7% | 163.4% | 1.8%
CC(C)(C)N=C(NS(=O)(=O)c1cccs1)c1ccccc1 | 6.9% | -10.7% | 8.8% | -7.9%
COC(=O)c1ccc2c(=O)n(Cc3ccco3)c(SCC(=O)Nc3cc(C)on3)nc2c1 | -5.5% | -0.3% | 4.65µM* | -6.0%
Cc1cccc(Nc2nnc(SCC(=O)Nc3ccccc3[N+](=O)[O-])s2)c1C | ? | -19.0% | ? | 29.0%
Cc1ccc(S(=O)(=O)N2CCOC2CNC(=O)C(=O)NCc2ccco2)cc1 (configuration not stated) | -21.7% | -4.2% | 8.2% | 0.0%
SMILES | Pf growth 96h | SARS PLP yeast | Pf growth 48h | AMA1 RON2 block
COC(=O)N1CCCCC1c1cc(C(=O)NCc2cccnc2)no1 (configuration not stated) | . | . | . | -1.0%
COCCN(CCOC)C(=O)CC(=O)N(CCOC)CCOC | -17.1% | -3.7% | . | -7.9%
COc1nc(NCCc2ccc(OC)c(OC)c2)nc(NC(C)(C)CO)n1 | . | 8.5% | -28.1% | -6.3%
COc1cccc(C2CNC3(CCCC(C)C3)c3[nH]c4ccccc4c32)c1OC (configuration not stated) | 9.28µM* | 1.5% | . | -21.1%
CCn1c(SCC(=O)N2CCc3ccccc32)nnc1-c1c[nH]c2ccccc12 | . | 0.9% | 9.28µM* | 17.3%
CCN(CC)[C@@H](C)CN1c2ccccc2Sc2ccccc21 | 6.42µM* | . | -26.3%[12.8 µM] | .
O=C(O)C1CCCN(S(=O)(=O)Cc2ccccc2)C1 (configuration not stated) | 2.33µM* | 1.3% | 38.0% | 2.5%
COC(=O)CSc1nc(C)cc(Oc2ccccc2)n1 | ? | -5.0% | . | -4.4%
O=C(CNC1CCCCC1)Nc1ccc([N+](=O)[O-])cc1C(=O)Nc1ccccc1F | ? | -2.7% | ? | 83.5%
O=C(NCc1cccs1)c1ccc(Cl)c(S(=O)(=O)N2CCCC2)c1 | ? | 0.7% | 0.329µM* | 1.0%
CN(C)/C=C(\C#N)c1nc2ccccc2[nH]1 | ? | -1.2% | 33.5% | 12.0%
Cc1ccccc1C(=O)Nc1ccc2c(c1)CCCN2C(=O)c1cccs1 | ? | -5.6% | -22.3% | -8.1%
COC(=O)C1=C(c2ccc(OCc3ccccc3)cc2)C[C@@H]2CC[C@H]1N2C(=O)NCCc1ccc(F)cc1 | . | . | . | -8.9%
O=C(Nc1ccc(C(=O)OC2CCCCC2)cc1)c1ccncc1 | 5.22µM* | -10.3% | 13.4% | 5.1%
O=C(Nc1cccnc1)c1cc(-c2cccnc2)nc2ccc(Br)cc12 | 1.17µM* | -1.8% | 1.17µM* | -0.8%
C=CCN(CC=C)CC(O)Cn1c2ccccc2c2ccccc21 (configuration not stated) | ? | 3.7% | 5.86µM* | 2.5%
O=C(Cn1nc(-c2ccccc2)ccc1=O)N1CCOCC1 | . | . | . | 2.0%
O=C(c1cnn2c(C(F)(F)F)cc(-c3cccs3)nc12)N1CCN(C(c2ccccc2)c2ccccc2)CC1 | ? | 1.9% | 0.928µM* | 14.5%
Clc1cccc(CN2CCCCCC2)c1 | 35.3% | 3.0% | 1.1% | -9.2%
O=C(NCCc1ccc(C(F)(F)F)cc1)C1CCC(=O)N(CCCN2CCCC2=O)C1 (configuration not stated) | 14.7µM* | -4.7% | -0.4% | 4.2%
Fc1ccc(OCCCn2ccnc2)cc1 | ? | 0.9% | -1.1% | ?
O=C(COC(=O)CC1Sc2ccccc2NC1=O)NCc1ccccc1 (configuration not stated) | ? | 6.7% | 13.1µM* | 8.8%
O=C(CN1C2CCCC1CC(NC(=O)c1ccccc1)C2)Nc1nccs1 (configuration not stated) | 9.28µM* | 12.4% | ? | 3.7%
